This note sets out measurements from PubChem BioAssay (EPA / NIEHS).

Calls of active or inactive are those of the source. Rule for the calls: active = hit-call score of the fitted dose curve at least 0.9, where 1 is the maximum; inactive = score below 0.9.

Read-out in this test: growth arrest and DNA damage 45 (GADD45G), GADD45G (gene 10912)
The test is described as follows: LTEA_HepaRG_GADD45G: Life Technologies and Expression Analysis (LTEA) Assay for growth arrest and DNA damage 45 (GADD45G) using HepaRG (AID 2283499). Conditions: mRNA level, 48 h; actives raise or lower the signal. The method, then:
LTEA_HepaRG is a cell based, multiplexed-readout assay that uses HepaRG, a human liver cell line, with measurements taken at 48 hours after chemical dosing on a 96-well plate.LTEA_HepaRG_GADD45G is one of 102 assay component(s) measured in the LTEA HepaRG cell culture assay. It is a marker of Cell proliferation, survival, death.Data from the assay component LTEA_HepaRG_GADD45G was analyzed into 1 endpoint. This assay endpoint, LTEA_HepaRG_GADD45G, was analyzed with bidirectional fitting relative to DMSO as the negative control and baseline of activity. Using a type of inducible reporter, measures of mRNA induction for gain or loss-of-signal activity can be used to understand regulation of transcription factor activity. To generalize the intended target to other relatable targets, this assay endpoint is annotated to the mutagenicity response intended target family, where the subfamily is Cell proliferation, survival, death.
A total of 1060 chemcials from the ToxCast library were tested in eight-point concentration-response experiments. Cell culture and cytotoxicity assays were conducted at Thermo Fisher Scientific's Custom Services facility (Madison, WI). A single lot of human HepaRG cells (Thermo Fisher Scientific, Frederick, MD) was used for the cell culture experiments. 96-well format collagen type I coated plates of human HepaRG cells were prepared using established methods. Briefly, cryopreserved HepaRG cells were thawed, plated at a density of approximately 100,000 cells/well in HepaRG Thaw, Plate, and General Purpose media (HPRG770, Thermo Fisher Scientific), and incubated for 48 hours. 0.5% DMSO was selected as vehicle control to balance the requisite need of DMSO in HepaRG cultures to maintain differentiation (for example, baseline metabolism, proportions of hepatocytes vs. cholangiocytes), while enabling further hepatic receptor pathway activation (for example, PXR and CAR) in response to chemical exposure. 48 hours after plating, the culture medium was replaced with HepaRG Serum-Free Incudtion Media. Cells were exposed to each test chemical in duplicate and maintained in CO2 incubators for another 48 hours. Chemical plates were thawed to room temperature and 200x concentrations of treatment groups were prepared. 8-point conentration-reponse curves were made with the highest exposure at 100 uM, followed by half-log dilutions, all in 0.5% DMSO. Each test plate contained variouse controls, induction positive controls (1mM phenobarbital), cytotoxicity positive controls ([…] aflatoxin B1), vehicle controls (0.5% DMSO), and total lysis controls (0.5% DMSO). Cell morphology images were taken using an Essen IncuCyte FLR automated microscope, with six 96-well plates imaged in about 24 minutes. Images were captured and exported and JPEG files. Spent culture media was transfered to black-well plates for the LDH assay, and remaining media was sorted at -80 C for later use. Cells were treated with RLT buffer and frozen until shipped for gene expression analysis. Total RNA was isolated from the cell suspension in 75 uL of Buffer RLT (Qiagen, Germantown, MD 20874) by Quintiles/Expression Analysis (Durham, NC) using a custom isolation procedure. Total RNA from each plate well was transferred to a preamplification plate. Fluidigm's 96.96 Dynamic ArrayTM (Fluidigm, Amsterdam, the Netherlands) technology was used for gene expression analyses by quantitative reverse transcription polymerase chain reaction (qRT-PCR, performed by Quintiles/Expression Analysis, Durham, NC)89. Standard TaqManTM Assays (Applied Biosystems/ThermoFisher Scientific, Foster City, CA) were used to assess the expression of 93 genes selected based on their selectivity and sensitivity to important hepatic receptors known to be modulated by environmental chemicals; importance in human hepatocyte functionality; and hepatotoxicity. […]
Consider `CCOP(=S)(OCC)SCSC(C)(C)C`, for which the call was inactive.

As for `O=C(NC(=O)c1c(F)cccc1F)Nc1cc(Cl)c(OC(F)(F)C(F)F)c(Cl)c1`, the compound was called inactive.

Regarding `COc1ccc(O)c(C(C)(C)C)c1`, the compound was classed as inactive.

Take `O=C(N[C@H]1CN2CCC1CC2)c1cc2ccoc2cn1`: the outcome was inactive.

Take `CCOCCOC(C)=O`: the result was inactive.

As for `Oc1c(Cl)c(Cl)c(Cl)c(Cl)c1Cl`, the AC50 is 12.6 µM (active).

For `O=C(O)C(F)(F)C(F)(F)C(F)(F)C(F)(F)C(F)(F)C(F)(F)C(F)(F)C(F)(F)F`, the AC50 is 85.6 µM (active).

Regarding `CC(C)C(=O)OCC(C)(C)C(OC(=O)C(C)C)C(C)C` (stereo not given), the result was inactive.

In the case of `Oc1ccc(C(c2ccc(O)cc2)(C(F)(F)F)C(F)(F)F)cc1`, the call was inactive.

As for `Cc1cccc(C)c1N`, the outcome was inactive.

Take `N#Cc1ccc(N(CC(N)=O)CC(F)(F)F)cc1C(F)(F)F`: the compound was called inactive.

As for `CCCCCCCCCC[N+](C)(C)CCCCCCCCCC`, the AC50 is 83.7 µM (active).

For `CCCCCCCCOC(=O)c1ccccc1C(=O)OCCCCCCCC`, the result was inactive.

Turning to `Cc1ccccc1O`, the compound was classed as inactive.

Take `O=NN(c1ccccc1)c1ccccc1`: the call was inactive.

For the compound `Cc1cccc([N+](=O)[O-])c1`, the outcome was inactive.

On to `NS(=O)(=O)C(F)(F)C(F)(F)C(F)(F)C(F)(F)C(F)(F)C(F)(F)C(F)(F)C(F)(F)F`, for which the AC50 was 50 µM (active).

Consider `CCC(C)c1cc([N+](=O)[O-])cc([N+](=O)[O-])c1O` (stereo not given), for which the AC50 was 4.96 µM (active).

As to `CN(C)c1nc(=O)n(C2CCCCC2)c(=O)n1C`, the compound was classed as inactive.

Turning to `Cc1ccccc1[N+](=O)[O-]`, the result was inactive.

Consider `ClC1=C(Cl)[C@]2(Cl)[C@@H]3[C@@H](Cl)[C@H]4O[C@H]4[C@@H]3C1(Cl)C2(Cl)Cl`, for which the call was inactive.

On to `Clc1ccc(Cl)cc1`, for which the compound was called inactive.

Regarding `C=CC(N)=O`, the compound was classed as inactive.

For the compound `CC(c1ccc(O)cc1)(c1ccc(O)cc1)c1ccc(O)cc1`, the AC50 is 75.1 µM (active).

As for `Cc1ccccc1CO[C@@H]1C[C@@]2(C(C)C)CC[C@]1(C)O2`, the compound was called inactive.

Take `CCC(C)(c1ccc(O)cc1)c1ccc(O)cc1`: the compound was called inactive.

In the case of `CCCCCCCCCc1ccc(O)cc1`, the call was inactive.

On to `Cc1cc(-c2ccc(N)c(C)c2)ccc1N`, for which the AC50 was 26 µM (active).

On to `CCNc1nc(NC(C)C)nc(SC)n1`, for which the half-maximal activity concentration (AC50) was 63.9 µM (active).

Turning to `Clc1ccc(C(Cl)(Cl)Cl)cc1`, the compound was called inactive.

As for `O=S(=O)(O)C(F)(F)C(F)(F)C(F)(F)C(F)(F)F`, the call was inactive.

Regarding `O=C(NC(=O)c1cc(F)c(F)cc1Cl)Nc1cc(F)ccc1N1CCC(C(=O)O)CC1`, the outcome was inactive.

Consider `Oc1ccc(Cl)cc1Cl`, for which the outcome was inactive.

In the case of `Nn1cnnc1`, the outcome was inactive.

With `Clc1ccc(C(c2ccccc2Cl)C(Cl)(Cl)Cl)cc1` (stereo not given), the AC50 was 90 µM (active).

Consider `ClC1=C(Cl)[C@]2(Cl)[C@@H]3[C@H]4C[C@H]([C@@H]5O[C@H]45)[C@@H]3[C@@]1(Cl)C2(Cl)Cl`, for which the result was inactive.

For `c1cc2ccc3cccc4ccc(c1)c2c34`, the compound was classed as inactive.

As to `C[C@]12CCC(=O)C=C1CC[C@@H]1[C@@H]2CC[C@@]2(C)[C@H]1CC[C@]2(C)O`, the compound was classed as inactive.

As for `Cc1cc(O)ccc1Cl`, the compound was classed as inactive.

Take `O=C(O)C(F)(F)C(F)(F)C(F)(F)C(F)(F)C(F)(F)F`: the compound was classed as inactive.

As a reminder, the AC50 is the concentration at which the activity in the assay is half-maximal.
